Measurements published in the supplement of paper PMC10849652.
The full data set covers some 8,800 targets. This sample favours those with a hit. About 0.5% of all pairs of compound and target were hits. Unmarked numbers belong to inactive results.

Assays:
Experiment in all cases: log2 fold change, soluble protein after heating vs DMSO (PISA); higher = thermal stabilisation; K562 lysate, 10 uM; active = over 0.2 and 3.5 SD of the protein, either way, in both replicates (recomputed)
alvocidib = compound: CN1CC[C@H](c2c(O)cc(O)c3c(=O)cc(-c4ccccc4Cl)oc23)[C@H](O)C1 [alvocidib]
Procedure, shortened: (§1)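 Following dounce homogenisation of K562 pellets in PBS pH 7.4 with 1 mM MgCl2, crude extract at 1 mg/mL protein was incubated for 30 min with 10 μM compound. Aliquots were then heated for 3 min over 48°C-58°C and pooled, NP-40 was added to 0.5% at 4°C, and soluble protein was recovered as the supernatant at 21,000xg for 90 min. Channel-sum-equalised TMTpro 16plex LC-MS/MS quantified this protein. Each value, from duplicates, is a log-two fold change in thermal stability relative to solvent controls.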

Tubastatin A = compound: CN1CCc2c(c3ccccc3n2Cc2ccc(C(=O)NO)cc2)C1 [Tubastatin A]
Procedure, shortened: as §1

[1] = compound: CNC(=O)C1=CC=CC=C1NC2=NC(=NC=C2Cl)NC3=C(C=C(C=C3)N4CCOCC4)OC
Procedure, shortened: as §1

defactinib = compound: CNC(=O)c1ccc(Nc2ncc(C(F)(F)F)c(NCc3nccnc3N(C)S(C)(=O)=O)n2)cc1 [defactinib]
Procedure, shortened: as §1

[2] = compound: CNc1nc(-c2ccc3c(N)n[nH]c3c2)cc(N2C[C@@H](C(=O)NC3CCCCC3)CC[C@H]2C)n1
Procedure, shortened: as §1

encorafenib = compound: COC(=O)N[C@@H](C)CNc1nccc(-c2cn(C(C)C)nc2-c2cc(Cl)cc(NS(C)(=O)=O)c2F)n1 [encorafenib]
Procedure, shortened: as §1

[3] = compound: COC(=O)[C@H](CCSC)NC(=O)C1=C(C=C(C=C1)NC[C@H](CS)N)C2=CC=CC=C2
Procedure, shortened: as §1

alisertib = compound: COc1cc(Nc2ncc3c(n2)-c2ccc(Cl)cc2C(c2c(F)cccc2OC)=NC3)ccc1C(=O)O [alisertib]
Procedure, shortened: as §1

[4] = compound: COc1cc2nc(-c3cc(F)ccc3O)nc(N[C@@H]3CNC[C@H]3C(C)(C)O)c2cc1OC
Procedure, shortened: as §1

gefitinib = compound: COc1cc2ncnc(Nc3ccc(F)c(Cl)c3)c2cc1OCCCN1CCOCC1 [gefitinib]
Procedure, shortened: as §1

lapatinib = compound: CS(=O)(=O)CCNCc1ccc(-c2ccc3ncnc(Nc4ccc(OCc5cccc(F)c5)c(Cl)c4)c3c2)o1 [lapatinib]
Procedure, shortened: as §1

pictilisib = compound: CS(=O)(=O)N1CCN(Cc2cc3nc(-c4cccc5[nH]ncc45)nc(N4CCOCC4)c3s2)CC1 [pictilisib]
Procedure, shortened: as §1

crizotinib = compound: C[C@@H](Oc1cc(-c2cnn(C3CCNCC3)c2)cnc1N)c1c(Cl)ccc(F)c1Cl [crizotinib]
Procedure, shortened: as §1

[5] = compound: C[C@H](C1=CC=C(C=C1)C(=O)NC2=C3C=CNC3=NC=C2)N
Procedure, shortened: as §1

duvelisib = compound: C[C@H](Nc1ncnc2nc[nH]c12)c1cc2cccc(Cl)c2c(=O)n1-c1ccccc1 [duvelisib]
Procedure, shortened: as §1

gandotinib = compound: Cc1cc(Nc2cc(CN3CCOCC3)c3nc(C)c(Cc4ccc(Cl)cc4F)n3n2)n[nH]1 [gandotinib]
Procedure, shortened: as §1

tozasertib = compound: Cc1cc(Nc2cc(N3CCN(C)CC3)nc(Sc3ccc(NC(=O)C4CC4)cc3)n2)n[nH]1 [tozasertib]
Procedure, shortened: as §1

doramapimod = compound: Cc1ccc(-n2nc(C(C)(C)C)cc2NC(=O)Nc2ccc(OCCN3CCOCC3)c3ccccc23)cc1 [doramapimod]
Procedure, shortened: as §1

bafetinib = compound: Cc1ccc(NC(=O)c2ccc(CN3CC[C@H](N(C)C)C3)c(C(F)(F)F)c2)cc1Nc1nccc(-c2cncnc2)n1 [bafetinib]
Procedure, shortened: as §1

[6] = compound: Cc1cccc(CC(=O)N2CCc3c2ccc(-c2cn(C)c4ncnc(N)c24)c3F)n1
Procedure, shortened: as §1

Chain of UniProt Q03393 (Q03393 whole entry, looked up): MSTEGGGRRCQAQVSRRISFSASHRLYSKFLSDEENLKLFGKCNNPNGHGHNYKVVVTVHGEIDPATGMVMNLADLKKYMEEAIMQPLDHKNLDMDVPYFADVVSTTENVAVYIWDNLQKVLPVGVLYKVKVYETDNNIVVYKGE
Chain of UniProt P17706 (P17706 whole entry, looked up): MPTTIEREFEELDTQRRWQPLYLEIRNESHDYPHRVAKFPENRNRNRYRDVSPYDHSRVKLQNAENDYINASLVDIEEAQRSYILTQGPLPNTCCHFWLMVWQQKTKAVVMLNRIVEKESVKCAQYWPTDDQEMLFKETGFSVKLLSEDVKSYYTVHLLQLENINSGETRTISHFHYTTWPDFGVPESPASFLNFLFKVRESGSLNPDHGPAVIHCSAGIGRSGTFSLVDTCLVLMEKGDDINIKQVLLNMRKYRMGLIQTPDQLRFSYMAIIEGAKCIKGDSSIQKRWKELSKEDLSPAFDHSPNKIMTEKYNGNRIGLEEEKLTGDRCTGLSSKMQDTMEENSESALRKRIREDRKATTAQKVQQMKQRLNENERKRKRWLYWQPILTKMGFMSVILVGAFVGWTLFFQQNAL
Chain of UniProt Q9H2H8 (Q9H2H8 whole entry, looked up): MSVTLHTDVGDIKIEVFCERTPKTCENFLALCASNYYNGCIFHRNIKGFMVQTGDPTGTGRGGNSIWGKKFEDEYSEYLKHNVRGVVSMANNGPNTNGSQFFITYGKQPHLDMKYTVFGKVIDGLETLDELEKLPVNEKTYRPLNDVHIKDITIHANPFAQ
Chain of UniProt O60825 (O60825 whole entry, looked up): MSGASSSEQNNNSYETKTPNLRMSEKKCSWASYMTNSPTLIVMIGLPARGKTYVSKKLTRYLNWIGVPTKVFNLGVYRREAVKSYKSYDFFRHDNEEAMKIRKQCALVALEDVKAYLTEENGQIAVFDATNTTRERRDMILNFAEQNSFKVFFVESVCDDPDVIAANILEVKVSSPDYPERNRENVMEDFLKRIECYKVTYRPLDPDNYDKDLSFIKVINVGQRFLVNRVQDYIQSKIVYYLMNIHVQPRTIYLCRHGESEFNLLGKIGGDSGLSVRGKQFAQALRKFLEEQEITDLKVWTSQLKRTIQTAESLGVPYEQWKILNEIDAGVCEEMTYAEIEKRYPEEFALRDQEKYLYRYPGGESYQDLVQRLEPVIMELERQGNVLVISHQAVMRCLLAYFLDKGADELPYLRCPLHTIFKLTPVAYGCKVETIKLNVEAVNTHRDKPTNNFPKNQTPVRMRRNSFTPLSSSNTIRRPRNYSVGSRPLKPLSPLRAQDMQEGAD
Chain of UniProt Q9UBF8 (Q9UBF8 whole entry, looked up): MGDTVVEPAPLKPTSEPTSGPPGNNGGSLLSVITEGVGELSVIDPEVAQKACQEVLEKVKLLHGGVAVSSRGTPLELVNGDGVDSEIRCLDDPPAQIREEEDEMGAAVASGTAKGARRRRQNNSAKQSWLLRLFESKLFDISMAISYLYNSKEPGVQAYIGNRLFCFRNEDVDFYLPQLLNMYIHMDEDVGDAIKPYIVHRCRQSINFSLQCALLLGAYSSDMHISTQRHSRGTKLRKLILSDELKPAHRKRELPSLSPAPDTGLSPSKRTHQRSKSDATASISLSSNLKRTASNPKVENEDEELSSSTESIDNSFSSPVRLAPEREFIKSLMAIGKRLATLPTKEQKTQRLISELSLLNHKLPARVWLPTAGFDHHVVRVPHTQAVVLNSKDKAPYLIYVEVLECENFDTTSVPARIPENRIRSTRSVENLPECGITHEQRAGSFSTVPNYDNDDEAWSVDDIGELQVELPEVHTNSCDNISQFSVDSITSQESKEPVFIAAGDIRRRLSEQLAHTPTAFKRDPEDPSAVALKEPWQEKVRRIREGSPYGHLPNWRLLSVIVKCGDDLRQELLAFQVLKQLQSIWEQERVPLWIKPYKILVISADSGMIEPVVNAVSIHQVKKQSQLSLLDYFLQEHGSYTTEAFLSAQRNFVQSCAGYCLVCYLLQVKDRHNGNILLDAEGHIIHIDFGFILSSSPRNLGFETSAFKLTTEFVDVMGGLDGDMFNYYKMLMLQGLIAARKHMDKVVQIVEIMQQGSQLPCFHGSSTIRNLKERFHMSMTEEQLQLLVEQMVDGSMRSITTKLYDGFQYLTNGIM
Chain of UniProt Q9HBH1 (Q9HBH1 whole entry, looked up): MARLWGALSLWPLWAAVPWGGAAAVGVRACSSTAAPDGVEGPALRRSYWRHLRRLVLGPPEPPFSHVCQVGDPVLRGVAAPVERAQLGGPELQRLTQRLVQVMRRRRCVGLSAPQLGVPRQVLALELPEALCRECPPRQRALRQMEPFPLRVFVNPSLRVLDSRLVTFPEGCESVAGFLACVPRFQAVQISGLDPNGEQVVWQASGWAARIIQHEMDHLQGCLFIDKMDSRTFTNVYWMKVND
Chain of UniProt Q9Y5K3 (Q9Y5K3 whole entry, looked up): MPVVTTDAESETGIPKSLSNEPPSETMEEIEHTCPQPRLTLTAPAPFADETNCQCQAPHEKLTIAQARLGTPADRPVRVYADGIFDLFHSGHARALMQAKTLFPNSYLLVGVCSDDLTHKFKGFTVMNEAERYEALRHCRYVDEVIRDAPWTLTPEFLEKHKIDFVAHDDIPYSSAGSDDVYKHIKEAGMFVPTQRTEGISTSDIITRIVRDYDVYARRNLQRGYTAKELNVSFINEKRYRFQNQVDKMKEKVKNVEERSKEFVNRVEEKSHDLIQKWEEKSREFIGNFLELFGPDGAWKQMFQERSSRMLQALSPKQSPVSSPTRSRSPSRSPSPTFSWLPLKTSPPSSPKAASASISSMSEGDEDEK
Chain of UniProt Q9BUL8 (Q9BUL8 whole entry, looked up): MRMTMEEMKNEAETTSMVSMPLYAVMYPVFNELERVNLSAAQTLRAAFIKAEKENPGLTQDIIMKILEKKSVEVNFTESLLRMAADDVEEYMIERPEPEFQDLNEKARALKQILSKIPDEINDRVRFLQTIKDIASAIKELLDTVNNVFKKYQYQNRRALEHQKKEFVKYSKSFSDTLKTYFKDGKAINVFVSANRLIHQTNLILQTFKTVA
Chain of UniProt Q9H0N5 (Q9H0N5 whole entry, looked up): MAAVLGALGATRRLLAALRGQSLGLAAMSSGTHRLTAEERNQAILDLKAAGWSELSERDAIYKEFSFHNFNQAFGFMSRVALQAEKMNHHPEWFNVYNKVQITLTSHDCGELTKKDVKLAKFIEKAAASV
Chain of UniProt Q8TEQ8 (Q8TEQ8 whole entry, looked up): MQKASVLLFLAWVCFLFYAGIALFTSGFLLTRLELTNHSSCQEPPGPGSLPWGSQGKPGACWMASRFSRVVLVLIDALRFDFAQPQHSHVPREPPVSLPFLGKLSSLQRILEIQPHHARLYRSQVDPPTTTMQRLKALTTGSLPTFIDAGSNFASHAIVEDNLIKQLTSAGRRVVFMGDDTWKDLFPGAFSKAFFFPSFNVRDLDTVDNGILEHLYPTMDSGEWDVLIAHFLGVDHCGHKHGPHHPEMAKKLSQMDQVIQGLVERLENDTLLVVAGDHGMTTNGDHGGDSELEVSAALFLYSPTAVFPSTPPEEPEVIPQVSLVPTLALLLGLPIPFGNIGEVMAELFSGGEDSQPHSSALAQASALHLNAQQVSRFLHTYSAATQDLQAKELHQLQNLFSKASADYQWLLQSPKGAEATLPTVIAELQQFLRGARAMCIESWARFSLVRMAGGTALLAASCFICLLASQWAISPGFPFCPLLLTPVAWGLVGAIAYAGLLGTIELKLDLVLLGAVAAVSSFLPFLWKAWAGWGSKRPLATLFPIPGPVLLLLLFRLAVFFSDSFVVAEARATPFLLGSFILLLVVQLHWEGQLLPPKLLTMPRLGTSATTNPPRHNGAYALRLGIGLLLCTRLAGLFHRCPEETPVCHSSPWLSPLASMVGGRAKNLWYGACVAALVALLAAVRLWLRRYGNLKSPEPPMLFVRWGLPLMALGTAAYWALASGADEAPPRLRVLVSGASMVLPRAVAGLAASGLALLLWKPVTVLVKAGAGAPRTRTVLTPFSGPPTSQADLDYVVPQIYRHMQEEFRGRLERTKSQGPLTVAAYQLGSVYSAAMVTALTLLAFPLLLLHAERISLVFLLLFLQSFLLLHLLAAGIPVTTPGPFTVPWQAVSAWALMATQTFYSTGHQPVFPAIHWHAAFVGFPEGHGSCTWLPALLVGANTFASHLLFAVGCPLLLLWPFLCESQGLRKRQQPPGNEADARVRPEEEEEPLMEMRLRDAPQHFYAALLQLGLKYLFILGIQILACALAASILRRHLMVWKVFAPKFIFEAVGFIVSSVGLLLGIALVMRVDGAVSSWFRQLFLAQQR
Chain of UniProt Q8TD55 (Q8TD55 whole entry, looked up): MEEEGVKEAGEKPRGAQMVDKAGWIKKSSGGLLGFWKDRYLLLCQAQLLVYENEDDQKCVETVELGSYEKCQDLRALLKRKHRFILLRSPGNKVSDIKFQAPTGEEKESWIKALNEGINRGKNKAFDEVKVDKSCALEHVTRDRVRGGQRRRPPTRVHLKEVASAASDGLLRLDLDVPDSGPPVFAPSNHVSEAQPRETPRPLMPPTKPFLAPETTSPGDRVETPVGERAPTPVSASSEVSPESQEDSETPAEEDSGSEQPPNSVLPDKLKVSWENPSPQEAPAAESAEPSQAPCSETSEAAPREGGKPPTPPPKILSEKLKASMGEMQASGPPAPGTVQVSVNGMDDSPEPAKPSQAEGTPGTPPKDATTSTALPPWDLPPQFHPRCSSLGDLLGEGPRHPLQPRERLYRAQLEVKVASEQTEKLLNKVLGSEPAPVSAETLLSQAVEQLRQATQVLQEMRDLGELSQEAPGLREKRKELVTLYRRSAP
Chain of UniProt Q9NXJ5 (Q9NXJ5 whole entry, looked up): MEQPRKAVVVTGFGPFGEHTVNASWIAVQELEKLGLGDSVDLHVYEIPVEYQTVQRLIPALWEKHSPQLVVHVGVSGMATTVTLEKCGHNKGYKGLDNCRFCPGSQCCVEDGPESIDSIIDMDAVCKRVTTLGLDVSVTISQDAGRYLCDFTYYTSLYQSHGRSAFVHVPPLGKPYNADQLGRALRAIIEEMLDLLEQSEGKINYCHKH

Target | log2 fold change (alvocidib) | log2 fold change (Tubastatin A) | log2 fold change [1] | log2 fold change (defactinib) | log2 fold change [2] | log2 fold change (encorafenib) | log2 fold change [3] | log2 fold change (alisertib) | log2 fold change [4] | log2 fold change (gefitinib) | log2 fold change (lapatinib) | log2 fold change (pictilisib) | log2 fold change (crizotinib) | log2 fold change [5] | log2 fold change (duvelisib) | log2 fold change (gandotinib) | log2 fold change (tozasertib) | log2 fold change (doramapimod) | log2 fold change (bafetinib) | log2 fold change [6]
PIGO (UniProt Q8TEQ8) | 0.038 | -0.112 | -0.095 | 0.046 | 0.143 | 0.019 | -0.121 | 0.061 | -0.073 | 0.013 | 0.047 | 0.133 | -0.02 | 0.019 | 0.076 | -0.193 | 0.117 | -0.186 | -0.026 | 0.037
PCYT1B (UniProt Q9Y5K3) | -0.007 | -0.023 | 0.033 | 0.01 | 0.086 | 0.047 | -0.025 | 0.033 | -0.02 | 0.033 | 0.008 | 0.004 | 0.025 | -0.044 | -0.007 | 0.193 | 0.008 | -0.003 | -0.127 | 0.239 (active)
PGPEP1 (UniProt Q9NXJ5) | 0.05 | -0.182 | 0.012 | -0.032 | -0.055 | 0.02 | 0.057 | -0.045 | 0.01 | -0.06 | 0.023 | -0.013 | 0.011 | -0.025 | 0.057 | -0.029 | 0.03 | 0.045 | -0.013 | -0.019
PFKFB2 (UniProt O60825) | 0.017 | -0.045 | 0.03 | -0.02 | -0.035 | 0.015 | -0.124 | 0.014 | 0.006 | 0.014 | 0.006 | 0.001 | 0.017 | -0.016 | -0.015 | -0.035 | 0.038 | -0.018 | -0.07 | 0.01
PDF (UniProt Q9HBH1) | 0.01 | -0.065 | 0.083 | 0.059 | 0.011 | 0.028 | -0.293 (active) | 0.048 | -0.181 | -0.064 | 0.027 | -0.016 | -0.067 | 0.018 | -0.076 | -0.019 | 0.029 | 0.027 | -0.162 | 0.025
PI4KB (UniProt Q9UBF8) | 0.005 | -0.032 | 0.228 | 0.094 | 0.056 | 0.081 | -0.069 | -0.001 | -0.097 | 0 | 0.02 | 0.031 | -0.011 | -0.01 | 0.005 | 0.011 | -0.02 | 0.055 | -0.073 | 0.014
PTS (UniProt Q03393) | -0.055 | -0.007 | 0.043 | -0.059 | 0.015 | 0.1 | -0.022 | -0.009 | 0.016 | 0.121 | -0.018 | 0.008 | 0.051 | -0.024 | 0.051 | -0.039 | 0.031 | -0.069 | 0 | 0.05
PRKAR2A (UniProt P13861) | -0.028 | -0.019 | -0.176 | -0.085 | -0.017 | 0.037 | 0.142 | 0.002 | -0.062 | 0.024 | 0.036 | -0.094 | 0.013 | 0.006 | -0.025 | -0.232 (active) | 0.015 | 0.036 | -0.026 | 0.031
POLR3E (UniProt Q9NVU0) | 0.011 | -0.08 | 0.009 | 0.02 | 0.009 | 0.004 | 0.104 | 0.024 | -0.003 | 0.009 | -0.014 | -0.001 | 0.003 | -0.001 | 0.01 | -0.028 | -0.011 | -0.001 | -0.018 | 0.013
PPIL3 (UniProt Q9H2H8) | -0.105 | -0.044 | 0 | -0.115 | 0.012 | 0.011 | 0.008 | -0.033 | 0.018 | -0.02 | 0.05 | -0.062 | 0.079 | -0.115 | -0.009 | 0.084 | -0.019 | 0 | -0.037 | 0.08
PDCD10 (UniProt Q9BUL8) | -0.053 | -0.002 | 0.013 | 0.029 | -0.005 | -0.019 | 0.034 | 0.01 | 0.05 | -0.025 | -0.016 | -0.014 | -0.005 | -0.254 (active) | -0.007 | 0.112 | 0.023 | -0.013 | -0.033 | 0.031
PCBD2 (UniProt Q9H0N5) | -0.124 | 0.012 | 0.01 | -0.045 | -0.059 | -0.008 | -0.039 | 0.058 | 0.031 | 0.071 | -0.014 | -0.009 | -0.051 | -0.228 (active) | 0.028 | 0.141 | 0.031 | 0.008 | -0.063 | 0.096
PIP4K2B (UniProt P78356) | 0.223 (active) | 0.008 | -0.014 | 0.031 | -0.065 | 0.062 | -0.093 | -0.036 | -0.028 | 0.013 | 0.033 | 0.044 | -0.019 | 0.01 | 0.006 | 0.029 | -0.029 | -0.001 | 0.164 | -0.067
POLR2M (UniProt P0CAP2) | -0.002 | 0.031 | 0.021 | 0.037 | 0.035 | 0.33 (active) | -0.047 | -0.011 | 0.019 | 0.027 | -0.034 | -0.055 | 0.016 | -0.031 | 0.015 | 0.02 | 0.185 | 0.009 | -0.011 | 0.041
PTPN2 (UniProt P17706) | -0.036 | -0.115 | 0.049 | -0.008 | 0.005 | -0.035 | 0.053 | 0.052 | -0.006 | -0.006 | -0.016 | -0.01 | -0.074 | -0.084 | -0.042 | -0.013 | -0.037 | -0.012 | -0.077 | 0.071
PLEKHO2 (UniProt Q8TD55) | -0.067 | -0.228 | 0.281 | -0.001 | -0.106 | 0.007 | 0.054 | -0.004 | 0 | 0.043 | 0.045 | 0.184 | 0.057 | 0.039 | 0.062 | -0.018 | -0.137 | 0.005 | -0.193 | 0.07
